In PubChem BioAssay:
Calls of active or inactive are those of the source. Unless noted, the rule behind the calls is not given here.

Legend:
[1] = circadian clock period modulators, cell-based, LOPAC library, luminescence reporter (AID 2774); details: circadian reporter cells, at 7 µM, actives lie on both sides;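 note: values are relative to mean of DMSO wells on each plate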
[2] = system: Hepatitis C virus NS3 helicase; experiment: HCV NS3 helicase inhibitors, primary screen, biochemical, fluorescence polarization, LOPAC1280 library (AID 687035; in the data active = inhibition above about 37%); details: Purified HCV NS3 helicase, Cy5-dT15 ssDNA binding fluorescence polarization; stronger effect = higher value; concentration not given here
[3] = Cy5 fluorescence quenching or enhancement artefacts, artefact control for HCV NS3 helicase inhibitor project, biochemical, LOPAC1280 (AID 687037); details: Cy5-DNA-NS3h complex fluorescence interference counterscreen
[4] = system: Aerobactin synthetase IucA (Klebsiella pneumoniae, hypervirulent); experiment: IucA enzyme inhibition, biochemical, LOPAC library, absorbance readout (AID 1346212); details: IucA enzyme assay, absorbance (OD) readout; stronger effect = lower value;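 tested at 8 µM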;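 note: 100% = no compound wells and 0% = no enzyme wells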
[5] = sensitizers of A549 cells to miR-34 induction, primary screen, imaging, A549 dox-inducible miR-34, nuclei and caspase counts (AID 1347080;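 active = compounds whose cell count with miR-34 switched on is under 0.7 times the count with it off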); details: A549 miR-34 inducible, Hoechst nuclei count, 48 h
[6] = phospholipid biosynthesis inhibitors in animal cells, primary screen, cell-based, LOPAC library, screen 4 (AID 1347384); details: phospholipid biosynthesis inhibition screen, at 10 µM
[7] = viability rescue of complex I mutant cybrids, primary screen, cell-based, galactose medium, ATP luminescence (AID 1645843;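 active = z-score of at least 1.8 in each of two replicates, scored against plate mean and spread of sample wells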;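 note: positive z means more ATP and so rescue of galactose-driven cybrid death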); details: complex I mutant cybrid cells, 72 h, stronger effect = higher value
[8] = measured here: relative caspase fold change +Dox/-Dox
[9] = measured here: total cells with miR-34 induction, stronger effect = lower value
[10] = measured here: total cells without miR-34 induction

Row | Compound | period change [1] | inhibition [2] | fluorescence ratio (interference) [3] | remaining activity [4] | fold change ([5]; stronger effect = lower value) | fold change [5, 8] | cell count [5, 9] | cell count [5, 10] | outcome [6] | z-score [7]
1 | O=S1(=O)N(CCN2CC=C(c3c[nH]c4cc(F)ccc34)CC2)c2cccc3c2N1CCC3 | 0.13 h (inactive) | 0% (inactive) | 1 (inactive) | 123% (inactive) | 1.01 (inactive) | 0.783 | 5470 | 5400 | inactive | -1.29 (inactive)
2 | CC(N)[C@H](O)c1ccc(O)c(O)c1 (stereo not given in full) | -0.05 h (inactive) | 0% (inactive) | 1 (inactive) | 122% (inactive) | 0.943 (inactive) | 1.34 | 10200 | 10800 | inactive | -0.925 (inactive)
3 | CCCN1CCC[C@@H](c2cccc(O)c2)C1 | 0.11 h (inactive) | -3% (inactive) | 1 (inactive) | 106% (inactive) | 0.956 (inactive) | 0.986 | 9850 | 10300 | inactive | 0.185 (inactive)
4 | CC(C)Oc1cccnc1N(C)C1CCN(Cc2ccccc2)CC1 | 0.225 h (inactive) | -3% (inactive) | 1 (inactive) | 99.8% (inactive) | 0.905 (inactive) | 1.08 | 8620 | 9520 | inactive | -0.4 (inactive)
5 | CN(N=O)c1ccc(O)c(O)c1 | -0.025 h (inactive) | 27% (inactive) | 0.9 (inactive) | 85.2% (inactive) | 1.13 (inactive) | 0.905 | 9750 | 8640 | inactive | 0.2 (inactive)
6 | CCCN(CCC)CCc1ccc(O)c(O)c1 | -0.225 h (inactive) | 0% (inactive) | 1 (inactive) | 95.7% (inactive) | 0.99 (inactive) | 0.931 | 10100 | 10200 | inactive | 0.465 (inactive)
7 | NC(=O)COc1c(F)cc(SCCNS(=O)(=O)c2ccccc2)cc1F | -0.08 h (inactive) | -2% (inactive) | 1 (inactive) | 109% (inactive) | 0.978 (inactive) | 0.398 | 9150 | 9360 | inactive | 0.24 (inactive)
8 | CN(C(=O)Cc1ccc(Cl)c(Cl)c1)C(CN1CCCC1)c1cccc(OCC(=O)O)c1 (stereo not given) | -0.06 h (inactive) | -4% (inactive) | 1 (inactive) | 103% (inactive) | 1.05 (inactive) | 1.11 | 10700 | 10200 | inactive | 0.31 (inactive)
9 | CC(Cc1ccc(OCC(=O)O)cc1)NCC(O)c1cccc(Cl)c1 (stereo not given) | -0.08 h (inactive) | -4% (inactive) | 1 (inactive) | 122% (inactive) | 1.04 (inactive) | 2.14 | 11000 | 10600 | inactive | 0.62 (inactive)
10 | CCCN(CCC)[C@@H]1CCc2cccc(O)c2C1 | -0.075 h (inactive) | -5% (inactive) | 1 (inactive) | 102% (inactive) | 1.11 (inactive) | 1.06 | 10200 | 9240 | inactive | -0.38 (inactive)
11 | Oc1ccc2c3c1O[C@H]1c4oc5ccccc5c4C[C@@]4(O)C(C2)N(CC2CC2)CCC314 (stereo not given in full) | 0.13 h (inactive) | -1% (inactive) | 1 (inactive) | 97.5% (inactive) | 1.1 (inactive) | 0.785 | 10600 | 9610 | inactive | -0.595 (inactive)
12 | CC(C)NP(=O)(NC(C)C)OP(=O)(NC(C)C)NC(C)C | 0.055 h (inactive) | -5% (inactive) | 1 (inactive) | 90.6% (inactive) | 0.945 (inactive) | 1.32 | 9680 | 10200 | inactive | 0.25 (inactive)
13 | CCCN1CCc2cc(O)cc3c2[C@H]1Cc1ccc(O)c(O)c1-3 | 0.415 h (inactive) | 1% (inactive) | 1 (inactive) | 99.8% (inactive) | 0.922 (inactive) | 1.32 | 9400 | 10200 | inactive | -0.965 (inactive)
14 | CNc1ccc2oc(C[C@H]3O[C@@]4(CC[C@H]3C)O[C@H]([C@H](C)C(=O)c3ccc[nH]3)[C@H](C)C[C@H]4C)nc2c1C(=O)O | -0.125 h (inactive) | 1% (inactive) | 1 (inactive) | 119% (inactive) | 0.828 (inactive) | 1.6 | 428 | 516 | inactive | -1.52 (inactive)
15 | OCc1cnc[nH]1 | 0.065 h (inactive) | 0% (inactive) | 1 (inactive) | 102% (inactive) | 0.96 (inactive) | 1.56 | 10400 | 10800 | inactive | 0.255 (inactive)
16 | O=C(O)[C@@H]1CCN1 | 0.09 h (inactive) | -5% (inactive) | 0.9 (inactive) | 122% (inactive) | 1.03 (inactive) | 1.27 | 10700 | 10400 | inactive | 0.2 (inactive)
